From PubChem BioAssay AID1863 (Southern Research Specialized Biocontainment Screening …, 2009)
Out of some 300,000 compounds screened, about 480 (0.16%) were called active.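 How the source made its calls: active means inhibition over 29.93%, a cutoff 3 SD above the screen mean, later confirmed by dose response; inconclusive means inhibition over 29.93% but no dose response follow-up; inactive means inhibition at most 29.93% or unconfirmed.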 A selection follows. Results with a measured potency or affinity are listed apart.

Assay: inhibitors of PhoP regulon expression, primary screen, Salmonella Typhimurium, GFP reporter (AID 1863);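 further: 0% = low Mg2+ inducing control and 100% = high Mg2+ repressing control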
Conditions: S. Typhimurium PhoP-regulated promoter GFP reporter, 4 h; at 50 µM; hits give high values

inhibition, inactive:
NC(=O)c1ccc(NC(=O)COc2coc(CN3CCc4ccccc4C3)cc2=O)cc1 6.56%
COc1cc(C(C[N+](=O)[O-])c2c(N)n(C)c(=O)n(C)c2=O)ccc1O (stereo not given) -4.81%
COc1ccccc1C(C[N+](=O)[O-])c1c(N)n(C)c(=O)n(C)c1=O (stereo not given) 2.03%
CC(C)OC(=O)CSc1nnc(CNc2cccc(Cl)c2)n1C -3.82%
CCSc1ccccc1C(=O)Nc1nc2ccccc2c(=O)[nH]1 2.88%
COc1cc2cccc(OC)c(=O)c2c(OC)c1OC -4.09%
COc1cc2cccc(OC)c(=O)c2c(O)c1OC -3.95%
Cc1ccc(-c2nn(-c3ccccc3)cc2C(=O)NCC(c2cccs2)N2CCOCC2)cc1 (stereo not given) -6.92%
CC(C)CCOP(=O)(c1ccc(N(C)C)cc1)C(O)c1c(Cl)cccc1Cl (stereo not given) -4.25%
COc1ccc([N+](=O)[O-])cc1NC(=O)C(C)OC(=O)C1CC(=O)N(Cc2ccco2)C1 (stereo not given) -5.1%
COC(=O)c1ccc(N2C(=O)CC(N3CCOCC3)C2=O)cc1 (stereo not given) 1.31%
COc1ccc2c(c1)C(=NNC(=O)c1ccccn1)c1cc(OC)ccc1-2 -4.06%
O=C(NN=C1c2ccccc2-c2ccccc21)c1ccccn1 9.9%
Cc1ccccc1CS(=O)(=O)c1ccc(C(=O)N2CCC(C)CC2)cc1[N+](=O)[O-] 1.32%
Cn1c2c(c(=O)n(C)c1=O)C(c1ccc(Br)cc1)Nc1ccccc1O2 (stereo not given) -10.1%
Cc1cc(C)n(C(C[N+](=O)[O-])c2ccc(Cl)cc2)n1 (stereo not given) 16.6%
Cc1ccc(C(C[N+](=O)[O-])n2nc(C)cc2C)cc1 (stereo not given) 4.29%
COc1ccc(-c2cc(C(=O)OCC(=O)NC(C)C)c3ccccc3n2)cc1 6.33%
COCCN(C(=O)COC(=O)c1ccc2c(c1)OCCO2)c1c(N)n(Cc2ccccc2)c(=O)[nH]c1=O 0.22%
CCOC(=O)C1CCCN(C(=O)c2ccc(-c3ccc([N+](=O)[O-])cc3)o2)C1 (stereo not given) 3.02%
CSc1ncccc1C(=O)Nc1nc2ccc(Oc3ccccc3)cc2s1 -15.8%
Cc1ccc2nc(N(CCCN(C)C)C(=O)CCc3ccccc3)sc2c1 -4.17%
CN(C)CCCN(C(=O)CCc1ccccc1)c1nc2ccc(Br)cc2s1 10.9%
C=CCN1CCN(C(=O)c2oc3ccccc3c2C)CC1 -3.66%
Cc1ccc(NC2CCCN(C(=O)c3cn(C)c4ccccc34)C2)cc1C (stereo not given) 0.88%
